High-throughput results (PubChem)
CYP2C19 act: increases human CYP2C19 enzyme activity; P33261; recombinant CYP2C19, luciferin-H EGE luminescence; hits give high values; 0 = fully inhibited enzyme, 1 = untreated enzyme; activation factor at 5 µM; 96,000 tested, under 10 active;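 active means activation factor of at least 2 at 5 µM in the primary screen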
Target sequence (P33261 whole entry, looked up): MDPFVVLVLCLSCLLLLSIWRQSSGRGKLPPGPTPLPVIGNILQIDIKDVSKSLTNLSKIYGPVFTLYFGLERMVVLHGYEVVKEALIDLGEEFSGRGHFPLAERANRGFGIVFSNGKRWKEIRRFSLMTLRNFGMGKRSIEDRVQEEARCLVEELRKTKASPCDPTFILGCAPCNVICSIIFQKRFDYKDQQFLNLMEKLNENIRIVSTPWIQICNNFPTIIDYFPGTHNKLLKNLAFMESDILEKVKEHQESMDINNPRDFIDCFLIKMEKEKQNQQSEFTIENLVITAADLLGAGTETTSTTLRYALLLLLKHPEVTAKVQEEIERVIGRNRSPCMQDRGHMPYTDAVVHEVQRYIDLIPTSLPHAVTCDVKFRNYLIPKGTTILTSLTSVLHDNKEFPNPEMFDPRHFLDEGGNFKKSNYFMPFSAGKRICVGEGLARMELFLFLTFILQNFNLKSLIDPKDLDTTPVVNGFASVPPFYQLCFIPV
CYP2C9 inhib: blocks human cytochrome P450 2C9; AID 777; CYP2C9 Supersomes, luciferin-H conversion, luminescence; hit rate 20% among 96,000; inhibition, % at 5 µM;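 active means blocking of liver enzyme CYP2C9 beyond about 50% at 5 µM, limit read from the data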
CYP2C9 act: activators of human CYP2C9; P11712; recombinant CYP2C9, luciferin-H conversion, luminescence; hits give high values; factor 1 = untreated enzyme, 0 = blocked; activation factor at 5 µM; hit rate 1.4% among 96,000;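 active means activation factor of 2 or more for CYP2C9 at a 5 µM dose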
CYP2C19 inh: inhibitors of human CYP2C19 | inhibition, % at 5 µM | P33261 | hit rate 21% among 96,000 | CYP2C19 Supersomes, luciferin-H EGE luminescence, 30 min;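 active means CYP2C19 inhibition above a set limit at 5 µM in the primary screen, cut at about 50% in these data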
PLAP act: activators of human placental alkaline phosphatase | purified PLAP enzyme, luminescent substrate read-out; hits give high values | activation fold at 20 µM | AID 696 | hit rate 1.2% among 96,000; in the data active means activation fold above about 2
Each line names hits and unclear results; the compound was inactive in the other large screens. Only some compounds are listed: those with a hit (about 31% of all), similar ones and a draw of the others.

Cc1ccc(-c2nnc(-c3ccncc3)n2-c2ccc(C)cc2)cc1	none
CCCCn1c(-c2cc(Cl)ccc2OC)n[nH]c1=S	CYP2C19 inh 72
O=C(O)Cn1c(SCCOc2ccccc2F)nc2ccccc21	CYP2C9 inhib 70
CO/N=C\C(=N\Nc1ccc(OC)cc1)C(=O)c1ccccc1	none
COCCCN1C(=O)C(O)=C(C(=O)c2ccc(C)o2)C1c1cccc(Br)c1 (configuration not stated)	none
COC(=O)c1cc(NC2c3ccccc3C(=O)N2CCN2CCOCC2)cc(C(=O)OC)c1 (configuration not stated)	CYP2C19 inh 98
COc1ccc(NC(=O)C2CCCN2C(=O)OCc2ccccc2)c(OC)c1 (configuration not stated)	none
Nc1nonc1-c1nc2ccccc2n1CC(=O)NC1CCCC1	CYP2C19 inh 52.1
NS(=O)(=O)c1ccc(NCc2ccccc2OCc2ccccc2F)cc1	CYP2C9 inhib 75.3
Cc1sc(-c2ccncc2)nc1OC(=O)c1cc(Cl)cc(Cl)c1	CYP2C9 inhib 68, CYP2C19 inh 53
CCCCCSc1nc(N2CCOCC2)c2c(c1C#N)CC(C)(C)OC2	CYP2C9 inhib 83
Cc1cc(Cl)cc(C)c1OCC(=O)O	none
O=S(=O)(N1CCCCC1)n1c(Cc2ccccc2)nc2ccccc21	CYP2C9 inhib 68, CYP2C19 inh 85
C=CCNC(=O)C1CC(=O)N(c2ccc(OCC(=O)NCc3ccccc3)cc2)C1 (configuration not stated)	none
O=C(CSc1nc2ccccc2[nH]1)NCCCn1ccnc1	CYP2C9 inhib 95, CYP2C19 inh 92, PLAP act 2
O=C(Cn1c(C(=O)NCC2CCCO2)cc2sccc21)c1ccccc1 (configuration not stated)	CYP2C9 inhib 51.1
O=C(/C=C/c1cccs1)Nc1nc(-c2ccccc2)cs1	CYP2C9 inhib 85, CYP2C19 inh 70
COc1ccc(C(CNC(=O)c2cccc(Br)c2)N2CCCC2)cc1 (configuration not stated)	none
CC1Cc2nc(SCC(=O)NCc3ccco3)n(Cc3ccccc3)c(=O)c2S1 (configuration not stated)	none
CSCCC(NC=C1C(=O)OC(C)(C)OC1=O)C(=O)O (configuration not stated)	none
CCOC(=O)CC(=O)CSc1ncnc2c1oc1ccccc12	none
CC(OC(=O)c1cccs1)C(=O)NCc1ccc2c(c1)OCO2 (configuration not stated)	CYP2C9 inhib 67.4
CC(=O)C1=C(C)NC(=O)NC1c1ccccc1 (configuration not stated)	none
COc1ccc(C(c2nnnn2CC2CCCO2)N2CCN(c3ccc(F)cc3)CC2)cc1 (configuration not stated)	CYP2C9 inhib 78
CCOC(=O)c1c(NC(=O)c2cccs2)sc2c1CCCC2	none
CC(=O)Nc1ccc(S(=O)(=O)NC(=O)C23CC4CC(CC(C4)C2)C3)cc1	none
O=C(CSc1nnc(-c2cccs2)o1)N1CCCc2ccccc21	CYP2C19 inh 76.8
O=C(CN(C(=O)CSc1nc2ccccc2o1)c1cccc(F)c1)NC1CCCCC1	CYP2C9 inhib 62.6, CYP2C19 inh 74.2
CCC1(C)Cc2ccccc2-c2c1c(=O)n(-c1ccc(C)cc1)c1nnnn21 (configuration not stated)	none
COc1cccc2cc(C(=O)CC3(O)C(=O)N(Cc4ccccc4)c4ccccc43)c(=O)oc12 (configuration not stated)	none
Cc1cc(N2CCN(c3ccccc3Cl)CC2)n2cc(-c3ccccc3)nc2n1	CYP2C9 inhib 58
CCOC(=O)CC1=C(C#N)C(c2cccnc2)C(C(=O)OCC)=C(N)O1 (configuration not stated)	CYP2C9 inhib 75, CYP2C19 inh 73
CCCC1(C)Nc2ccccc2-c2nc3ccccc3n21 (configuration not stated)	CYP2C9 inhib 59, CYP2C19 inh 64
CC(C)CCn1c(SCC(=O)OCn2nnc3ccccc3c2=O)nc2ccccc2c1=O	none
COc1ccc(CNC(=O)CCc2nc(-c3ccccc3F)no2)c(OC)c1	CYP2C9 inhib 57.1, CYP2C19 inh 74.1
COc1ccc(OC)c(NC(=O)C2CCCN2C(=O)C2CCC(C)CC2)c1 (configuration not stated)	CYP2C9 inhib 57, CYP2C19 inh 53
COc1cc(OC)cc(-c2nnc(SCC(=O)N(Cc3ccccc3)C(C)(C)C)o2)c1	CYP2C19 inh 78
O=c1c(Cl)c(N2CCN(S(=O)(=O)c3ccc(F)cc3)CC2)cnn1-c1cccc(Cl)c1	none
CCOC(=O)N1CCC(N(C(=O)Nc2ccc(CC)cc2)C(C)CC)CC1 (configuration not stated)	none
C=CCc1ccccc1OCC(O)Cn1ccnc1C (configuration not stated)	CYP2C19 inh 57
CC1CC(C)CN(C2CCN(Cc3cccnc3)CC2)C1 (configuration not stated)	none
CCn1c(=O)n(CC(=O)N2CC(C)CC(C)C2)c(=O)c2ccccc21 (configuration not stated)	none
